TRPV1 agonist: activates the human vanilloid receptor TRPV1. Q8NER1. TRPV1-expressing cells, Fluo-8 calcium influx, agonist mode. activation, % at 8.33 µM. 320,000 tested, 0.19% active; in the data active means activation above about 80%; inconclusive means between about 30% and that limit; further: 0% is about no effect
Target sequence (Q8NER1 whole entry, looked up): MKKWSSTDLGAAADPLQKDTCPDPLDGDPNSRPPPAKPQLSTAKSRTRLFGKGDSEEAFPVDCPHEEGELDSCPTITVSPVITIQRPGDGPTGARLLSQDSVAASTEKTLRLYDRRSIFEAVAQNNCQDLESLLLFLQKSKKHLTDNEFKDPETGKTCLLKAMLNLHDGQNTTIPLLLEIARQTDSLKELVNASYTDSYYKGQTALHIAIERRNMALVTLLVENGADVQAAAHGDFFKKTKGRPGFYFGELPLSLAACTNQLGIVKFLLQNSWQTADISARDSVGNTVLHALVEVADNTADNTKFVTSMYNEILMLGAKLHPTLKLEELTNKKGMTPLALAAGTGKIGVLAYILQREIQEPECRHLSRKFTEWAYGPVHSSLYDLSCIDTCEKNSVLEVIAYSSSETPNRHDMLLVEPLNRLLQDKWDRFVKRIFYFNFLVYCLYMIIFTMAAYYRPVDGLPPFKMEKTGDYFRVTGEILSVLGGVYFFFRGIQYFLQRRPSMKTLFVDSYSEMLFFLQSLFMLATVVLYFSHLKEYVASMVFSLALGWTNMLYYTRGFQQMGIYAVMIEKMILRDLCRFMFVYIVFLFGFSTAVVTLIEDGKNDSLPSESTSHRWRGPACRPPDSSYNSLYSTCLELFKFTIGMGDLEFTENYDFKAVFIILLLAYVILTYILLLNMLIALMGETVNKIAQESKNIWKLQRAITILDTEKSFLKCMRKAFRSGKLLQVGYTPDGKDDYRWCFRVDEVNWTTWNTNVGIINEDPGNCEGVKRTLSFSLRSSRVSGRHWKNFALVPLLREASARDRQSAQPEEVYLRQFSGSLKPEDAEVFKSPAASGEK
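Cells expressing TRPV1 were dye-loaded with Fluo-8 and read kinetically: 10 s baseline, 3 min after compound (agonist portion), then 2 min after EC20 capsaicin (allosteric enhancer portion). Calcium-bound dye fluorescence at 480/520 nm.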
Gal4-VP16 FLuc: counter-screen for ROR gamma inhibitors: Gal4-VP16 reporter; Drosophila S2 Gal4-VP16 UAS-luciferase, luminescence, 20 h; Potency, µM (series often up to 53.6 µM), inactives show at the highest dose activity, negative = inhibition, hits mostly inhibitors; 310,000 tested, 3.5% active; AID 2546;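 further: Gal4-VP16 expression switched on by copper sulfate through the metallothionein promoter; potency means the concentration at half of the fitted maximal effect; on the % scale 0 is the no-effect control and ±100 the full control effect; nearly all actives have a fitted effect of over 50% in size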
RORg inh: blocks mouse ROR gamma transcriptional activity | P51450 | Potency, µM (doses to about 53.6 µM), without a hit: at the highest dose activity change, negative = inhibition, actives largely listed as inhibitors | 310,000 tested, 5.4% active | Drosophila S2 Gal4-RORgamma UAS-luciferase reporter, 20 h; further: potency means the concentration at half of the fitted maximal effect; on the % scale 0 is the no-effect control and ±100 the full control effect; nearly all actives have a fitted effect of over 60% in size
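Drosophila Schneider cells stably carrying a metallothionein-driven Gal4 DBD–ROR gamma fusion and a UAS-Photinus luciferase reporter were exposed to compound for 1 hr, then induced with copper sulfate (700 uM final) for 20 hr at ambient temperature before luminescence reading.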
TRPV1 potentiator: potentiators of human vanilloid receptor 1 (TRPV1); Q8NER1; TRPV1-expressing cells, Fluo-8 calcium influx, capsaicin EC20 potentiation; potentiation, % at 8.33 µM; 320,000 tested, 0.02% active; AID 540277; in the data active means potentiation above about 80%; inconclusive means between about 30% and that limit; further: 0% is about no effect
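Fluo-8 calcium influx in TRPV1-expressing cells, kinetic read (ex 480/em 520 nm). Compound added and read 3 min for agonist activity, followed by capsaicin at EC20 final and 2 min further read for enhancement.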
uPA generation: inhibitors of cell surface uPA generation; cell surface uPA generation assay, qHTS; Potency, µM (doses to about 38.3 µM), for inactives: at the top dose activity change, negative = inhibition, usual class: inhibitors; 330,000 tested, 0.31% active; AID 540303; active means well fitted inhibition curve with a large enough effect; inconclusive means small, poorly fitted or top-dose-only effect; inactive means no such curve, though single readings can be large or run the other way; tested in mouse RAW 264.7 cells; further: potency means the concentration at half of the fitted maximal effect; on the % scale 0 is the no-effect control and ±100 the full control effect; nearly all actives have a fitted effect of over 55% in size
* = called active by the depositor; ? = inconclusive; · = no result shown; [ ] = remark or other dose. Sampled rows, rich in hits. Any-hit rate of the full collection: about 5.8%. Unless noted, the call rests on the fitted dose curve; in most records, active means well fitted curve in the direction sought with a large enough effect; inconclusive means small, poorly fitted or top-dose-only effect, or another doubt; inactive means no such curve, though single readings can be large; an effect the other way counts as inactive or inconclusive.

SMILES | TRPV1 agonist | Gal4-VP16 FLuc | RORg inh | TRPV1 potentiator | uPA generation
COc1ccc(C(=O)NC2=NCCS2)cc1 | -6 | -2% | -18% | 25 | -7%
Cn1nnnc1Sc1ncnc2scc(-c3cc4ccccc4o3)c12 | 2 | · | · | 28 | ?
O=C(N/N=C/C=C/c1ccc(Br)cc1)C(O)c1ccccc1 (configuration not stated) | 4 | ? | 11µM* | -2 | 9%
O=[N+]([O-])c1ccc(/C=C2\CCC(C3=CCCC3)=C2N2CCOCC2)cc1 | 0 | 4µM* | ? | -20 | -15%
Oc1ccc(NCc2cccc(OCc3ccc(F)cc3)c2)cc1 | 5 | ? | 10µM* | 0 | ?
CCOc1ccc(NC(=O)CCCCn2c(=O)[nH]c3ccsc3c2=O)cc1 | 1 | -8% | 18% | 7 | 1%
Cc1ccc(NC(=S)N/N=C/c2ccc([N+](=O)[O-])s2)cc1 | 3 | 16µM* | 7.1µM* | 8 | -10%
O=C(/C=C/c1ccc(O)c(O)c1)OCCc1ccccc1 | · | 10µM* | ? | · | 0.89µM*
CNC1=C(Br)C(=O)c2ccncc2C1=O | · | 5.6µM* | 2.2µM* | · | ·
O=C(NCc1ccc(F)cc1)c1cc(C(=O)C2CC2)c[nH]1 | 4 | ? | ? | -1 | 1%
CC(c1ccccc1)n1c(-c2ccc(C(C)(C)C)cc2)n[nH]c1=S (configuration not stated) | ? | 7.1µM* | 7.1µM* | -5 | 2%
O=C(NC1=NCCS1)c1sc2ccccc2c1Cl | 4 | ? | ? | -2 | -5%
Cc1[nH]c2ccccc2c1/C=N/Nc1nc2ccccc2[nH]1 | 2 | -19% | -2% | -23 | -6%
CCN(Cc1ccccc1)S(=O)(=O)c1ccc(C(=O)Nc2nnc(-c3ccccc3OC)o2)cc1 | 7 | 0.35µM* | 0.2µM* | 15 | -6%
CC1=CC2=NC(=O)/C(=C\c3cccn3CCOc3ccc(C)c(C)c3)C(=N)N2O1 | 11 | ? | -44% | 0 | -7%
Cc1ccc(-n2c(-c3cc(-c4ccco4)[nH]n3)n[nH]c2=S)c(Br)c1 | 1 | -4% | 8.9µM* | -5 | -5%
S=c1[nH]nc(-c2ccccn2)n1/N=C/c1cccc2ccccc12 | 10 | ? | 2.2µM* | -7 | -6%
COCCCNC(=S)N1CCN(c2nc3ccccc3s2)CC1 | 14 | 18% | ? | -21 | -1%
CCOC(=O)c1ccc(NC(=S)NCCc2ccc(OC)c(OC)c2)cc1 | ? | ? | 10µM* | -9 | 1%
CC(OC(=O)c1cccnc1Cl)C(=O)NCc1ccccc1 (configuration not stated) | 0 | · | · | 1 | -4%
Cc1ccc(-n2c(-c3ccccc3)n[nH]c2=S)cc1 | -2 | 5.6µM* | 3.2µM* | 7 | -3%
C=C(c1ccc(OC)cc1)c1ccc(OC)cc1 | 0 | 8% | 39% | 2 | -1%
COc1ccc(CCNc2cc(N3CCN(C(=O)c4ccc(C)cc4)CC3)ccc2[N+](=O)[O-])cc1OC | 0 | -28% | ? | -2 | ·
CC(C)CC(=O)NC(=S)N(Cc1ccccc1)Cc1ccccc1 | 18 | 6.3µM* | 3.2µM* | -11 | 0%
COc1cc2ccccc2cc1C(=O)Nc1nnc(-c2ccncc2)o1 | -1 | 10µM* | 7.1µM* | 0 | 4%
SMILES | TRPV1 agonist | Gal4-VP16 FLuc | RORg inh | TRPV1 potentiator | uPA generation
Cc1ccccc1OCC(=O)N(Cc1nnc(-c2ccc(Cl)cc2)o1)C(C)C | 4 | · | · | 10 | 5%
Cc1ccc(C(=O)NC(=S)Nc2ccc(NC(=O)c3cccs3)cc2)cc1[N+](=O)[O-] | -1 | 6.3µM* | 6.3µM* | 2 | 5%
CC(=O)Nc1cccc(C2=CC(c3ccco3)n3ncnc3N2)c1 (configuration not stated) | 4 | -14% | 6.3µM* | 2 | ·
NC(=S)N/N=C/c1ccc(-c2cccc([N+](=O)[O-])c2)o1 | 5 | 4.5µM* | 1µM* | -1 | 3%
COc1cccc(-c2c(C(=O)N/N=C/c3sccc3C)nnn2-c2nonc2N)c1 | 2 | 22µM* | 8.9µM* | 3 | 18%
COc1cc(Br)cc(/C=N/NC(=O)Cc2ccccc2)c1O | · | · | · | · | -6%
O=C1CCCC=C1[C@@H](O)C1CCCCC1 | · | -5%[10 µM] | -8%[10 µM] | · | ·
O=C(Nc1nc(-c2ccccn2)cs1)c1ccc(Br)s1 | ? | 1.3µM* | 1.3µM* | -6 | ·
CCC1([N+](=O)[O-])COC(c2ccc(OC)cc2)OC1 (configuration not stated) | · | · | · | · | 0%
COc1cccc2cc(C(=O)Oc3ccccc3)c(=O)oc12 | -1 | 10µM* | ? | 14 | 3%
CCC(C)NCCOCCOc1ccc(Br)cc1 (configuration not stated) | 0 | -8%[10 µM] | -3% | 1 | -3%
O=C(COc1ccc(Cl)cc1Cl)Nc1nnc(C2=COCCO2)o1 | 0 | 4.5µM* | 3.2µM* | 2 | 5%
CN(C)Cc1ccccc1-c1nc(NCc2cccs2)c2ccccc2n1 | · | -11% | -33% | · | ·
CSc1ccccc1C(=O)Nc1cc([N+](=O)[O-])ccc1C | 1 | 3% | -13% | 9 | -1%
O=C(NC(=S)N1CCCc2ccccc21)c1ccco1 | -5 | ? | ? | -4 | 0%
CCc1ccc(-c2cc(C)no2)cc1S(=O)(=O)N1CCN(c2ccccn2)CC1 | ? | 6% | -1% | -23 | -10%
Cc1cc(C)c(NC(=O)C2CCCN(S(=O)(=O)c3c(C)noc3/C=C/N(C)C)C2)c(C)c1 (configuration not stated) | 2 | 5% | 3% | 17 | -26%
Cc1ccnc(NC(=O)c2cc3cc(F)ccc3s2)c1 | ? | ? | 3.2µM* | -39 | 0%
CC1=CC23C(=O)C(C=C(CO)[C@@H](O)[C@]2(O)[C@H]1O)[C@H]1[C@@H](C[C@H]3C)C1(C)C (some centres not stated) | · | -4% | 5% | · | ·
CCCn1c(SCC(=O)NC2CCCC2)nnc1-c1ccccn1 | 2 | -11% | 1% | -3 | 11%

High-throughput results (PubChem BioAssay)
